Measurements from PMC7819943, “Rice protein-binding microarrays: a tool to detect cis-acting elements near promoter regions in rice”.
Over roughly 39,000 sequences, “fluorescence intensity (a.u.)” has its median near 4,300; the highest 2% begin near 39,000. What follows is part of a selection rich in the highest values, with near analogues and random picks from the rest.

These sequences were tested against T1, OsSMF1 (Oryza sativa, UniProt Q6ZLB0 1-436) (assay: protein-binding microarray (RPBM); PBS, 2% BSA, 51.3 ng/ul salmon testes DNA, 50 uM zinc acetate, 200 nM TF, 25 C, 1 h; high values mean tight binding). Conditions: protein: recombinant; tags: N-terminal polyhistidine and DsRed monomer fusion (pET32a); chain copies: 2; label: CyDye5-dUTP incorporated in the synthesized complementary strand; 3' TTTTT single-stranded linker to array surface; dsDNA, one strand shown.
T1 sequence: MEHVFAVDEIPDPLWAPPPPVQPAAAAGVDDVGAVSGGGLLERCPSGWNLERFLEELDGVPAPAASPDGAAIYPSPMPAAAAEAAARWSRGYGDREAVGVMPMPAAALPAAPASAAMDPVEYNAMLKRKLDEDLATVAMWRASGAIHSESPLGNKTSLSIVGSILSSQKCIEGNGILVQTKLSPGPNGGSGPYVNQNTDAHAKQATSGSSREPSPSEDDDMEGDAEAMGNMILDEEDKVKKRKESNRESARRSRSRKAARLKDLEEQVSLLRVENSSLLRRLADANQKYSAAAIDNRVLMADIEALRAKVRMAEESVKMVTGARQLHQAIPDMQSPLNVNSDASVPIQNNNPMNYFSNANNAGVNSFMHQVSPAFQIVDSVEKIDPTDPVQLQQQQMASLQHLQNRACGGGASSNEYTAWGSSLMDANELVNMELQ
Procedure, shortened: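 Polyhistidine-tagged DsRed fusions of transcription factors, joined at the N-terminus, were expressed in E. coli BL21-CodonPlus and isolated on Ni–NTA. They were incubated at 200 nM for 1 h at 25 °C on a custom Agilent array, double-stranded and BSA-blocked, in PBS with 2% BSA, salmon testes DNA and 50 µM zinc acetate. The binding signal is per-feature fluorescence intensity (arbitrary units) read on an Axon 4000B scanner after washing.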

| Sequence | binding signal |
| --- | --- |
| TCTCCTCTCGCTCTCGCCATCTCGCCGCCGGCCTCCTCCACGGAGTCACCTAGTGCAG | 3240 fluorescence intensity (a.u.) |
| GCCCGCCCGTCCCGTCCGACGTCCGCGTCACGCACGCGCGCGGAGTCACCTAGTGCAG | 7940 fluorescence intensity (a.u.) |
| CGGGCGACGCCGGTGCTGGCGCCAGCGTGGGGCCGCGACGCGGAGTCACCTAGTGCAG | 4780 fluorescence intensity (a.u.) |
| AGAATTTTGCAGACCGAGGCTTGGCCACCGAGGCGCAAGCCGGAGTCACCTAGTGCAG | 3790 fluorescence intensity (a.u.) |
| CTTTTGGCAAAATCCGTGATGCAGCATCGATCCCTGTCAACGGAGTCACCTAGTGCAG | 39800 fluorescence intensity (a.u.) |
| GAGAATTTGCTACTAATTGACTTACCAATTTGGAATTTACCGGAGTCACCTAGTGCAG | 46100 fluorescence intensity (a.u.) |
| CTTCATACTGCAGTATCTGAAAAGATGTCATTGTAAAGTTCGGAGTCACCTAGTGCAG | 3140 fluorescence intensity (a.u.) |
| GCACCTTGAATGAATTATCTAGCAAAGCCAGCGTAGACGTCGGAGTCACCTAGTGCAG | 30200 fluorescence intensity (a.u.) |
| TGAAAATCGCATACTAATTAGCTATTAGTCATGAGCTCTTCGGAGTCACCTAGTGCAG | 3590 fluorescence intensity (a.u.) |
| TTTATCAAAGCGTCATATATCAATGACCAGAGGTACAACACGGAGTCACCTAGTGCAG | 3940 fluorescence intensity (a.u.) |
| ACTATCAAGTTCGGATTAACCGAACCAATACAACCACTCACGGAGTCACCTAGTGCAG | 21900 fluorescence intensity (a.u.) |
| CGGCAACAGCGGTGACAACGTGACGACGGGTGACGAGGCGCGGAGTCACCTAGTGCAG | 5320 fluorescence intensity (a.u.) |
| CACCAGGCACCGACTGCCGTAGTGTCACCGGCCACAGTGCCGGAGTCACCTAGTGCAG | 3220 fluorescence intensity (a.u.) |
| AAGTTATAACCCACTACATACAAAGATACCACGTCATCATCGGAGTCACCTAGTGCAG | 15900 fluorescence intensity (a.u.) |
| CACAGGCAGGCCTGCAACATGCGTCACGCAGACTTTGATGCGGAGTCACCTAGTGCAG | 4140 fluorescence intensity (a.u.) |
| ATGCTAGAAAGTCTTATAACCTGAAACGGAGGTAGTAGGACGGAGTCACCTAGTGCAG | 65000 fluorescence intensity (a.u.) |
| ATCGCGCATCCACTCCACACCACACGCTTCACTGGTTCCGCGGAGTCACCTAGTGCAG | 3870 fluorescence intensity (a.u.) |
| CCATAATCACACTTCAATAGTAGTACTACCACAATTGCATCGGAGTCACCTAGTGCAG | 45100 fluorescence intensity (a.u.) |
| GAATAGAACATGTACAGTGACACATCTGCATTGGAAGCGTCGGAGTCACCTAGTGCAG | 7380 fluorescence intensity (a.u.) |
| AGCACACATACTAGTACTATATGACAAGTCCACGGAGAGCCGGAGTCACCTAGTGCAG | 3760 fluorescence intensity (a.u.) |
| AAATGGGGCCTAGAGTTCCAACCAATTGCAGCAAGAGCAGCGGAGTCACCTAGTGCAG | 3230 fluorescence intensity (a.u.) |

| Sequence | binding signal |
| --- | --- |
| CTGAAAAGTTGTGTGTGTATGACATGTTGATGTGATGGAACGGAGTCACCTAGTGCAG | 5180 fluorescence intensity (a.u.) |
| CATAGCCTTTTGCATATGCGTCAAGCGTCTATACGATTCGCGGAGTCACCTAGTGCAG | 3900 fluorescence intensity (a.u.) |
| CTCCTCTTCCCTTCCCTTCTCTCTTTTCTTTTCTCTCACACGGAGTCACCTAGTGCAG | 28600 fluorescence intensity (a.u.) |
| TTGTTCTGTCGATCCATCGGTATCCTGGTCAATTGGCAAGCGGAGTCACCTAGTGCAG | 3160 fluorescence intensity (a.u.) |
| TCTTTGGATATAAAGCAACTACAATTTCAAAGGTAACCAACGGAGTCACCTAGTGCAG | 3460 fluorescence intensity (a.u.) |
| TAGTTTCACTTATTATTTATTTCAGTAAAAGAAAGTTTCCCGGAGTCACCTAGTGCAG | 3690 fluorescence intensity (a.u.) |
| TTTTAAGGGGCAAATCTTACCAACTTTTACTAGCGTGTCACGGAGTCACCTAGTGCAG | 3680 fluorescence intensity (a.u.) |
| CCTCGGGGAGGGCGTGGCAAGCGGCACGCGTGGCGGGGAGCGGAGTCACCTAGTGCAG | 5890 fluorescence intensity (a.u.) |
| CGGGCACTCTCGTCTCCGACGTGAAGGCCCGAGATCACTGCGGAGTCACCTAGTGCAG | 60900 fluorescence intensity (a.u.) |
| GTCAGCGCCAACTTACTTGGCGCTGAGGTTGTGCACCTCACGGAGTCACCTAGTGCAG | 3160 fluorescence intensity (a.u.) |
| CGTGCTCACGAAACCCGATCGATCGGTGATCTGCACCGTCCGGAGTCACCTAGTGCAG | 45200 fluorescence intensity (a.u.) |
| TTTCACCCGGGACTAAAGATCGCTATCTTTAGTCCCGGATCGGAGTCACCTAGTGCAG | 52600 fluorescence intensity (a.u.) |
| ACACAGATCTGCAACCAAAACAAATGCAACACTAAACACCCGGAGTCACCTAGTGCAG | 26100 fluorescence intensity (a.u.) |
| CCACGGGCTACAAAGCACGCGCGTCACTCGCTCTCGCGGCCGGAGTCACCTAGTGCAG | 4390 fluorescence intensity (a.u.) |
| TTCAGGTGATGAGTCAATGGAGGAGGATGTCATGGAGATTCGGAGTCACCTAGTGCAG | 4750 fluorescence intensity (a.u.) |
| GTCAGTCACCGCCCTGTGGGGCCCACCCACCCGCGCCGTCCGGAGTCACCTAGTGCAG | 9640 fluorescence intensity (a.u.) |
| CAATCATCAGCCACGTCCGCCGCCGCTTCAGCTGGATCGGCGGAGTCACCTAGTGCAG | 4290 fluorescence intensity (a.u.) |
| TTTGAAAATAATACTCCCTCCGTTTCATAATATAAGTGATCGGAGTCACCTAGTGCAG | 3260 fluorescence intensity (a.u.) |
| AGAAGGTTGGAATTTAGTAAGTTGCAGTTACAAATTCAAGCGGAGTCACCTAGTGCAG | 53200 fluorescence intensity (a.u.) |
| TCCTCCTCTCCTCCACACATCCAGGCAGGCAACACAAGAACGGAGTCACCTAGTGCAG | 41800 fluorescence intensity (a.u.) |
| CAGATATTATATTACGTAACATCTTCGTCAAGCTTACAATCGGAGTCACCTAGTGCAG | 3850 fluorescence intensity (a.u.) |
